Compounds with a hit are over-represented: about 31% of the library has one in this group of screens.
CYP2C9 inh = inhibitors of human CYP2C9 | P11712 | CYP2C9 Supersomes, luciferin-H conversion, luminescence | inhibition, % at 5 µM | 20% of 96,000 active | AID 777;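 active = blocking of liver enzyme CYP2C9 beyond about 50% at 5 µM, limit read from the data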
CYP2C19 activ = cytochrome P450 2C19 (human) activation. P33261. activation factor at 5 µM. recombinant CYP2C19, luciferin-H EGE luminescence; hits give high values; 0 = fully inhibited enzyme, 1 = untreated enzyme. 96,000 tested, under 10 active. AID 1025;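 active = activation factor of at least 2 at 5 µM in the primary screen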
Target sequence (P33261 whole entry, looked up): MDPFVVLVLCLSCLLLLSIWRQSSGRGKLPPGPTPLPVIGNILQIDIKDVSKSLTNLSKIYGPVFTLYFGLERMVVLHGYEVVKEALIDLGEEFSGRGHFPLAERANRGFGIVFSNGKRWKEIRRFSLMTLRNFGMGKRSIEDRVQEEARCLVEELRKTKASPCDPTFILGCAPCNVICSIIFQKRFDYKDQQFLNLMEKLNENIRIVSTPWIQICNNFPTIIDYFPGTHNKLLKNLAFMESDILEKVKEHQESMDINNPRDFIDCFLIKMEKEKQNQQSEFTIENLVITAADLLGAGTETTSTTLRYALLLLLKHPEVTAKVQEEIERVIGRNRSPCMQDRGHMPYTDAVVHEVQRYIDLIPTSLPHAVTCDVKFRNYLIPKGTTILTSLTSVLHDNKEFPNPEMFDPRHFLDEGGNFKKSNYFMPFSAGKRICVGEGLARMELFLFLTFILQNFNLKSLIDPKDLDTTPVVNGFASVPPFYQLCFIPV
CYP2C9 act = CYP2C9 (human) activation; recombinant CYP2C9, luciferin-H conversion, luminescence; hits give high values; factor 1 = untreated enzyme, 0 = blocked; P11712; AID 1024; 1.4% of 96,000 active; activation factor at 5 µM;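 active = activation factor of 2 or more for CYP2C9 at a 5 µM dose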
PLAP activator = human PLAP activation; 1.2% of 96,000 active; activation fold at 20 µM; AID 696; purified PLAP enzyme, luminescent substrate read-out; hits give high values; P05187; in the data active = activation fold above about 2
CYP2C19 inh = blocks human cytochrome P450 2C19 | inhibition, % at 5 µM | CYP2C19 Supersomes, luciferin-H EGE luminescence, 30 min | AID 778 | 21% of 96,000 active;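 active = CYP2C19 inhibition above a set limit at 5 µM in the primary screen, cut at about 50% in these data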
Large screens that a line does not name were inactive; ! = repeats disagree.

COc1ccc(OC)c(S(=O)(=O)N2CCC(C(=O)NCCc3ccccc3)CC2)c1	CYP2C9 act 3.2
COCCNC(=O)c1ccccc1NC(=O)c1ccc(Cl)c(S(=O)(=O)Nc2ccc(C)cc2C)c1	CYP2C9 inh 81
O=C(NCC(=O)N(c1cccnc1)C(C(=O)NCc1ccco1)c1ccccc1)c1ccco1 (stereo not drawn)	none
CCOC(=O)C1=C(C)NC2=C(C(=O)CCC2)C1c1cc(OC)ccc1OC (stereo not drawn)	CYP2C9 inh 88, CYP2C19 inh 79
C=CCOC(=O)C(C#N)c1nc2ccccc2nc1N1CCC(C(=O)OCC)CC1 (stereo not drawn)	CYP2C9 inh 56
Cc1cccc(OCC(=O)Nc2cc(C)ccc2O)c1	CYP2C19 inh 60.4
CCC1C(=O)N(c2nc(C)cc(C)n2)N=C1C (stereo not drawn)	none
COc1cc(NC(=O)Cn2c(-c3cncs3)nc3ccccc32)cc(OC)c1OC	CYP2C9 inh 56
O=C(CSc1nc2ccccc2s1)N1CCCCC1	CYP2C19 inh 84
CC1=CN2CC(O)CN=C2C=C1 (stereo not drawn)	none
O=C(Nc1ccc(Cl)cn1)C1CCCN1S(=O)(=O)c1ccc(Cl)cc1 (stereo not drawn)	CYP2C9 inh 74
CCN(CC)CC(C)OC(=O)c1cc(OC)c(OC)c(OC)c1 (stereo not drawn)	none
O=C(/C=C/c1ccccc1)Nc1ncn[nH]1	none
COc1ccc(OC)c(N(CC(=O)N2CCC(C)CC2)S(=O)(=O)c2ccccc2)c1	CYP2C9 inh 52
CC(=O)NC(CC(=O)NCC(c1ccco1)N(C)C)c1ccccc1 (stereo not drawn)	none
Cn1c(=O)cc(SCC(=O)N2CCCC2)c2ccc(Cl)cc21	none
O=C(NCCN1CCOCC1)c1cc2sccc2n1Cc1ccc(F)cc1	none
CCC(Sc1n[nH]c(=O)[nH]c1=O)C(=O)OCc1ccccc1 (stereo not drawn)	none
O=C1c2ccccc2S(=O)(=O)N1CC(O)COc1ccc(Cl)cc1 (stereo not drawn)	CYP2C9 inh 67, CYP2C19 inh 100
CNC(=O)C1C2C=CC3(O2)C1C(=O)N(CCOC)C3C(=O)NCc1ccc(OC)cc1 (stereo not drawn)	none
C=CCn1c(SCC(=O)Nc2sccc2C(N)=O)nc2sc(CC)cc2c1=O	CYP2C9 inh 66
COC(=O)c1cc(NS(=O)(=O)c2ccc3c(c2)CCC(=O)N3)cc(C(=O)OC)c1	CYP2C9 inh 56.8, CYP2C19 inh 68.3
CCCCc1cc(=O)oc2cc(C)c(CN3CCCC3)c(O)c12	CYP2C9 inh 58.5
COc1ccc(NS(=O)(=O)c2ccc(S(=O)(=O)N3CCCC3)cc2)cc1Cl	CYP2C9 inh 97.0, CYP2C19 inh 97.9
CCc1ccc(CCC(=O)Nc2nnc(CC)s2)o1	none
Cc1c(OCc2nn[nH]n2)ccc2c3c(c(=O)oc12)CCC(C)C3 (stereo not drawn)	CYP2C9 inh 98, CYP2C19 inh 85
O=C1c2ccccc2C(=O)N1Cc1nc(-c2ccccc2)no1	none
O=C(Nc1ccccc1)C1CC(=O)N(c2ccc3c4c(cccc24)CC3)C1 (stereo not drawn)	CYP2C9 inh 62
COc1ccc(N(C)S(=O)(=O)c2cccc(C(=O)NCC3CCCO3)c2)cc1 (stereo not drawn)	CYP2C9 inh 63.2
COc1ccc(C(=O)c2ccc(OC)c(OC)c2)cc1OC	none
COc1ccc(C(=O)c2ccccc2)cc1Br	CYP2C9 act 2.2
COc1ccc(CN2C(=O)CN=C2Nc2cc(C)ccc2C)cc1	CYP2C9 inh 57
Cc1ccc(S(=O)(=O)C2(C(=O)Nc3cccc(F)c3)CC2)cc1	CYP2C19 inh 95.4
c1cc2[nH]snc2c2nc(C3CC3)nc12	none
COc1ccc(/C=N/n2c(SC)nnc(C(C)(C)C)c2=O)c(OC)c1	none
O=C(C1CC1)N(CCN(Cc1ccccc1)C(=O)C1CC1)Cc1ccccc1	CYP2C19 inh 54
Cc1c(/C=C(\C#N)c2nn(-c3ccccc3)c(N)c2C#N)c2ccccc2n1Cc1ccc(F)cc1	none
O=C(NC1CCCCCC1)c1ccc(CN2CCOCC2)cc1	none
CCOc1ccc(NC(=O)c2cnsn2)cc1	CYP2C19 inh 62.3
O=C(NCCCN1CCc2ccccc2C1)C1CCN(S(=O)(=O)N2CCCC2)CC1	none
CCOC(=O)C1C(=O)CC(C)(O)C(C(=O)OCC)C1c1cccc(OC)c1 (stereo not drawn)	none
CC1CC(C)CN(C(=O)Cn2c(=O)n(CCCCC(=O)NC3CCCC3)c(=O)c3ccccc32)C1 (stereo not drawn)	CYP2C9 inh 74
CSc1nnc(Cc2sc(-c3ccccc3)nc2-c2ccccc2)o1	CYP2C9 inh 99.7, CYP2C19 inh 88.9
N#Cc1nc(COc2ccc(F)cc2)oc1NCCN1CCOCC1	none
